ssDAF-12 act: activates DAF-12 receptor from parasite S. stercoralis. HEK293 ssDAF-12/GRIP1 lit1-tk-luc reporter, luminescence; % of 3 µM dafachronic acid response. activation, % at 6.8 µM. 1% of 370,000 active. AID 652126;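 active = activation above the mean over all tested compounds plus 3 SD, cut at about 0.9% in these data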;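 also: 0% = DMSO-only wells and 100% = 3 µM delta7-dafachronic acid wells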
DAX1 inh-1: DAX1 (NR0B1) inhibition, primary screen; AID 652010; inhibition, % at 6.8 µM; 1.1% of 370,000 active; HEK293T StAR-luciferase reporter, SF-1/DAX-1 repression relief;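 active = inhibition above the mean over all tested compounds plus 3 SD, cut at about 3.6% in these data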;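 also: 0% = DAX-1 cells with DMSO and 100% = cells lacking DAX-1 with DMSO; higher inhibition means more luminescence from relief of DAX-1 repression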
hcDAF12 agonist: activators of H. contortus DAF-12 nuclear receptor | activation, % at 6.8 µM | HEK293 hcDAF-12 lit1-tk-luc reporter, luminescence; 0% DMSO, 100% Δ7-dafachronic acid | 1.4% of 370,000 active;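 active = activation above the mean of all tested compounds plus 3 SD, cut at about 5.5% in these data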;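 also: 100% = response to 3 µM Δ7-dafachronic acid high control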
DAX1 inh-2: NR0B1 (DAX1) inhibition. HEK293 Gal4-DAX1 luciferase reporter, luminescence. inhibition, % at 6.75 µM. 0.99% of 340,000 active;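 active = inhibition above the mean over all tested compounds plus 3 SD, cut at about 4.2% in these data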;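 also: 0% = DAX1-transfected cells with DMSO and 100% = empty-vector control cells with DMSO; inhibition shows as a rise in luminescence from relieved DAX1 repression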
AHR act: human AHR activation. P35869. AHR-responsive luciferase reporter cells, luminescence. activation, % at 5 µM. 2.5% of 320,000 active. AID 2796; in the data active = activation above about 47%;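 also: 0% = vehicle wells and 100% = reference agonist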
Target sequence (P35869 whole entry, looked up): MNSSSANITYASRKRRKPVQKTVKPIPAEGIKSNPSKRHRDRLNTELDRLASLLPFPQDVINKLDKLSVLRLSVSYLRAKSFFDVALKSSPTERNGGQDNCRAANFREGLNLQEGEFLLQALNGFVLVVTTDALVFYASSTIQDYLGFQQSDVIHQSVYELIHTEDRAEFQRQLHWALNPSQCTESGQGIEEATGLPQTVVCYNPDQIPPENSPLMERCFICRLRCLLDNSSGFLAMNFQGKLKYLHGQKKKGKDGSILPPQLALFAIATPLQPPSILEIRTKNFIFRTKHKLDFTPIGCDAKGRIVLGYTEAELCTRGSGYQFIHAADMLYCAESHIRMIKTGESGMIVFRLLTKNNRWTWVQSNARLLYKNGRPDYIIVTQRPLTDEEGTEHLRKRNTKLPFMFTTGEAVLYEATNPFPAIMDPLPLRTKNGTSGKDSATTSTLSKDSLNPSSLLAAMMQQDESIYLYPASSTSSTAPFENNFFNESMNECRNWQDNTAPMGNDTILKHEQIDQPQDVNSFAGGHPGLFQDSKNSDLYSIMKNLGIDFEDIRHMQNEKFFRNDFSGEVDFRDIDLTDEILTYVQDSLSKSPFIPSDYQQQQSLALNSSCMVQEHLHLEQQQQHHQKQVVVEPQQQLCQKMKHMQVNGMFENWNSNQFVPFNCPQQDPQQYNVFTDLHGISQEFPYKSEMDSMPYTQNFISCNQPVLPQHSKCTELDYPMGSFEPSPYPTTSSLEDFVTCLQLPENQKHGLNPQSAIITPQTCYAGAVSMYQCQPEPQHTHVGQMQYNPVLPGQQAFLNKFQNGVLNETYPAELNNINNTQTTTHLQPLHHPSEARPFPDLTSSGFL
hgDAF12 agonist: activates the H. glycines DAF-12 receptor ligand-binding domain; HEK293 GAL4-hgDAF12 UAS-luciferase reporter, agonist luminescence; normalized to butyrate control; activation, % at 6.8 µM; 1.8% of 370,000 active; AID 687014;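 active = activation above a cutoff set at the mean of all screened compounds plus 3 SD, cut at about 10% in these data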;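 also: 0% = DMSO wells and 100% = sodium butyrate wells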
An asterisk follows results filed as active; nt = no result given. Sampled rows, rich in hits. Any-hit rate of the full collection: about 5.7%.

SMILES	ssDAF-12 act	DAX1 inh-1	hcDAF12 agonist	DAX1 inh-2	AHR act	hgDAF12 agonist
CN(C)c1c(F)cc(C(=O)NCc2ccccc2)cc1F	-2	0	-1	4.3*	0	0
Cc1cc(OCC(=O)NC(C)(C)C)ccc1Cl	-1	1	1	0	2	12*
Cc1ccc(OCC(=O)N2CCc3ccccc32)c([N+](=O)[O-])n1	-2	2	0	0	9	11*
CCC(CC)c1nnc(NC(=O)c2ccc3c(c2)OCO3)s1	1	1	2	2	64*	5
CSc1nc(N)nc2c1ncn2CC(=O)N1CCN(Cc2c(C)cc(C)cc2C)CC1	-2	-5	-4	-5	-6	-6
O=C(c1cn(CC2CCCCC2)nn1)N1CCN(c2ccc(F)cc2)CC1	-2	-3	-2	-1	-2	2
CC(=O)OCCN1CCN(C(=O)CN2C(=O)NC(c3ccccc3)(c3ccccc3)C2=O)CC1	0	0	-2	0	11	-1
Cc1ccn(CCC(=O)N2CCc3ccccc32)n1	0	4.1*	1	1	13	0
CSC1=NC(=O)/C(=C/c2ccc(SC)cc2)S1	-1	3	2	1	4	13*
Cc1cc(C(=O)COC(=O)C23CC4CC(CC(O)(C4)C2)C3)c(C)n1-c1c(C)n(C)n(-c2ccccc2)c1=O	-1	0	0	0	-1	0
Cc1ccc(C(=O)N/N=C2\CC3CC=CC23)c(C)c1 (configuration not stated)	-1	0	1	5.7*	3	7
CCn1cc(C(=O)N2CCc3ccccc32)c(=O)c2cc(S(=O)(=O)N3CCOCC3)ccc21	0	0	5.9*	-1	9	4
C/C(=N\NC(=O)c1cc2ccccc2cc1O)c1ccc(C)o1	-1	1	0	3	15	-1
COc1cccc(CNC(=O)[C@H]2CCCN2C(=O)[C@H]2CCCN2C(=O)c2ccc(OC(F)(F)F)cc2)c1	-1	1	0	nt	nt	0
CC(/C=N/Nc1nnc2c(n1)[nH]c1ccccc12)=C\c1ccco1	nt	nt	nt	0	73*	nt
Cc1cc(C)c2c(N)c(C(=O)N/N=C/c3ccccc3)sc2n1	-1	1	0	8.7*	-7	3
CCc1nc2ccc(C(=O)NCC3CCCCC3)cn2c1N(C)C(=O)c1cccc(OC)c1	-1	1	-1	nt	nt	4
Cc1ccc2nc(C3CCCCC3)c(CC(C)(C)C)n2c1	0	0	0	nt	nt	-1
O=C(N[C@H](C(=O)N1CCC[C@H]1C(=O)NC1CCCC1)C1CCCCC1)c1nccs1	-1	0	1	nt	nt	2
Cc1ccc(S(=O)(=O)CCC(=O)OCC(=O)N2CCc3ccccc32)cc1	-1	0	0	-1	2	0
Cc1nc2ccc(Br)cc2c2c1CC(CO)O2 (configuration not stated)	-2	0	-1	5.4*	14	-1
CCOC(=O)N1CCN(CC(=O)Nc2sc(CC)cc2C(=O)c2ccc(OC)cc2)CC1	-1	-1	-3	0	2	0
COc1ccc([C@H]2CC(=O)C[C@@H](CCn3cc(C)nn3)O2)cc1	-1	0	-2	nt	nt	-2
Nc1c(Cl)cc(C2=NCCn3nc4ccccc4c32)cc1Cl	0	0	1	0	35	-2
O=C(COC(=O)c1cccc(F)c1)Nc1cccc(S(=O)(=O)N2CCOCC2)c1	-1	1	1	2	nt	1
SMILES	ssDAF-12 act	DAX1 inh-1	hcDAF12 agonist	DAX1 inh-2	AHR act	hgDAF12 agonist
N#Cc1c(F)cccc1NCCCn1ccnc1	-1	0	0	4.6*	24	-2
Cc1nc(C(=O)NNC(=O)c2ccccc2)c(C(F)(F)F)o1	-1	0	-2	4.3*	-2	0
O=C(CNS(=O)(=O)c1ccccc1)Nc1cccc([N+](=O)[O-])c1	-1	0	1	1	3	0
NC1=NC(=Nc2ccc(Cl)cc2)c2ccccc21	-1	0	0	-1	56*	-4
Cn1c(-[n+]2c(-c3ccccc3)cc(-c3ccccc3)cc2-c2ccccc2)nc2c([N+](=O)[O-])cccc21	0	-1	5	-2	68*	-2
C=CCN(c1ccccc1Cl)S(=O)(=O)c1cc(C(=O)N2CCCC2)ccc1Cl	-1	0	-1	2	-1	0
CCN(CC(=O)Nc1c(F)cccc1F)C(=O)c1n[nH]c2ccccc12	0	0	-1	0	23	1
C=CCOn1c(=O)c(-c2ccc(Cl)cc2)[n+]([O-])c2ccccc21	-1	0	1	0	nt	-1
CN(C(=O)c1ccc(N2CCCCC2)c([N+](=O)[O-])c1)C1(C)CCS(=O)(=O)C1 (configuration not stated)	-1	-1	-1	-1	-1	-1
COc1ccc(NC(=O)CC(C)NCCCN2CCCC2=O)cc1 (configuration not stated)	-1	0	1	1	-1	0
Cc1ccc2[nH]c(C(F)(F)F)cc(=O)c2c1	-2	-1	-3	-2	1	-3
Cc1n[nH]c(=S)n1/N=C/c1ccc(OCc2ccc(Cl)cc2)cc1	-1	1	2	3	-4	13*
c1ccc(Nc2cc(Nc3ccccc3)[nH]n2)cc1	-1	0	-2	0	70*	-4
O=C(/C=C/c1ccc(F)cc1)c1ccc(N2CCOCC2)cc1	-2	1	0	0	-1	3
Cc1ccc(C(=O)N2CC(C)OC(C)C2)cc1S(=O)(=O)N1CCCCC1 (configuration not stated)	-1	0	-3	1	-1	3
COc1ccc(NC(=O)CN(C)C(=O)Cc2ccc(S(=O)(=O)N3CCOCC3)s2)cc1	-1	4.4*	2	0	1	-5
Cn1c(N)c(C(=O)N/N=C/c2ccccc2)sc1=S	-2	-1	2	-1	101*	2
Cn1nccc1C(=O)N1CCN(c2ccccc2F)CC1	-1	0	-1	1	-3	0
ClC(Cl)(Cl)c1nc(N/N=C/c2ccncc2)c2ccccc2n1	0	-1	0	0	67*	1
CCC(=O)N1CCc2cc(S(=O)(=O)CCC(=O)Nc3ccc(C(C)=O)cc3)ccc21	-1	-1	0	-1	0	3
CCOC(=O)[C@@]12CCC3=C1N(CCC3)C(=O)[C@H](CC(=O)NCCc1ccccc1OC)C2	0.9*	-1	-3	nt	nt	-2
COc1cc(/C=N/NC(=O)c2ccccc2)ccc1O	-1	1	4	5.9*	13	5
CC1=C(CC(=O)c2ccccc2)C(=O)c2ccccc2C1=O	0	-2	4	-1	48*	-4
CSc1nnc(-c2ccccc2)c(-c2ccccc2)n1	-2	0	-2	0	-2	-2

Bioassay records from PubChem.
